# KB-3-1 tox = kills parental KB-3-1 adenocarcinoma cells; 1.4% of 400,000 active; Potency, µM (series often up to 46.1 µM), usual class: cytotoxic; KB-3-1 viability, CellTiter-Glo ATP luminescence, 72 h; note: % is set by controls: 0 for no effect and ±100 for the full control effect; nearly all actives have a fitted effect of over 60% in size
#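 Screening of KB-3-1 cells (DMEM, 10% FBS, phenol-red free) ran from lowest to highest compound concentration; after 72 h at 37 °C viability was read luminescently and curves fitted.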
# SW480 rereplic = induces DNA re-replication in SW480 colon adenocarcinoma cells. SW480 DNA re-replication, Hoechst DNA content imaging, 48 h. Potency, µM (top dose mostly 46.1 µM), without a hit: top-dose re-replication activation, most hits filed as activators. 1.8% of 340,000 active; note: % of control where 0% means no effect; nearly all actives have a fitted effect of over 55% in size
#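 250 cells/well; 23 nL cpd via pin tool; 48 hr, 37 C, 5% CO2; Hoechst 40 min; imager read of total nuclear intensity, ex 405/em 500-530 nm.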
# MCF10A rereplic = induces DNA re-replication in MCF 10a normal breast cells. Potency, µM (top dose mostly 46.1 µM), for the others: at the top dose activity, positive = re-replication, most hits filed as activators. MCF 10A DNA re-replication, Hoechst nuclear intensity, 48 h. 2.9% of 350,000 active; note: % of control where 0% means no effect; nearly all actives have a fitted effect of over 50% in size
# ELG1 DNA repair = inhibitors of ELG1-dependent DNA repair in HEK293T cells; Potency, µM (doses to about 46.1 µM), for inactives: at the highest dose activity change, negative = inhibition, hits mostly inhibitors; 2.3% of 330,000 active; HEK293T ELG1-luciferase reporter, luminescence, 16 h; DNA damage induced by 5-fluorouridine; note: % is set by controls: 0 for no effect and ±100 for the full control effect; nearly all actives have a fitted effect of over 55% in size
#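 Luminescence from the luciferase reporter, measured 30 min after ONE-Glo reagent at room temperature, was the read-out. Beforehand, 2,000 cells per well were exposed for 16 hr at 37 °C to 5-fluorouridine together with compound or vehicle.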
# KB-V1 MDR tox = kills drug-selected multidrug resistant KB-V1 cells. KB-V1 MDR cells viability, CellTiter-Glo, 72 h. Potency, µM (doses to about 46.1 µM), actives largely listed as cytotoxic. 3.4% of 400,000 active; note: % is set by controls: 0 for no effect and ±100 for the full control effect; nearly all actives have a fitted effect of over 60% in size
#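 qHTS viability screen in drug-selected KB-V1 MDR cells: 72 h compound treatment at 37 degrees C, ATP luminescence end point.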
# Starred values were filed as active, the others as inactive; i = inactive; ? = inconclusive; . = no result given; [ ] = another dose, or the depositor's remark. The list is not random: actives were taken first. Their share in the collection is about 8.2%. Calls come from the whole dose curve; as a rule, active = well fitted curve in the direction sought with a large enough effect; inconclusive = small, poorly fitted or top-dose-only effect, or another doubt; inactive = no such curve, though single readings can be large; an effect the other way counts as inactive or inconclusive. Potency is the fitted concentration of half-maximal effect.
SMILES,KB-3-1 tox,SW480 rereplic,MCF10A rereplic,ELG1 DNA repair,KB-V1 MDR tox
COCC(C)NC(=O)c1noc2c1CCc1cc(OC)ccc1-2 (centres undefined),i,1%,?,?,16µM*
O=C(CSc1ccc2c(c1)OCCO2)Nc1ccccc1,i,.,.,.,?
Cc1nnsc1C(=O)Nc1ccc(S(=O)(=O)N2CCCCC2)cc1,i,-13%,9%,12µM*,i
CCN(CC)CCSc1nc2ccccc2n1Cc1ccccc1,i,-10%,27%,-25%,i
COc1ccccc1Nc1nc(N)nc(CCl)n1,i,12µM*,?,?,?
Cc1nn(CC(=O)NCc2ccco2)c(=O)c2cc3ccccc3n12,i,.,.,.,i
COc1cc(C2C(C(=O)c3cc4ccccc4o3)=C(O)C(=O)N2c2cc(C)on2)cc(OC)c1OC (centres undefined),i,-4%,?,18%,i
O=C(Nc1cccc(C(F)(F)F)c1)Nc1ccc2nc([C@@H]3O[C@H](CO)[C@@H](O)[C@H](O)[C@H]3O)[nH]c2c1,i,.,.,.,i
O=C(Cc1ccc(Cl)cc1Cl)Nc1cccc(S(=O)(=O)Nc2ccccc2F)c1,?,-2%,?,-6%,21µM*
Cc1ccc(C2=NOC(C)(c3sc(-c4ccc(Cl)cc4)nc3C)C2)cc1 (centres undefined),i,-36%[9.22 µM],1%,.,i
N#C/C(=N\Nc1ccc(Cl)c(Cl)c1)C(=O)C1CC1,16µM*,1%,?,?,?
Cc1ccc(NC(=S)N(CCCN2CCCC2)Cc2cccn2Cc2ccc(Cl)cc2)cc1Cl,i,?,?,-1%,i
O=C(CSc1ccc2c(c1)OCCO2)Nc1ncc(Cl)cc1Cl,i,-7%,-1%,?,21µM*
c1ccc(-c2ccccc2OCCN2CCCC2)cc1,i,1%,9%,3%,i
Cc1ccc(NC(=O)c2cn3c4c(ccc(Cl)c4c2=O)OC(C)C3)c(C)c1 (centres undefined),i,.,.,.,i
Cc1cc(-c2ccc(N3CCOCC3)cc2)nc2ccccc12,i,?,21µM*,?,i
COc1ccccc1N1CCN(S(=O)(=O)c2ccc(-c3ccno3)cc2OC)CC1,i,.,.,.,i
CC(OC(=O)c1ccc(S(=O)(=O)N2CCCCC2)cc1)C(=O)NC1CCCCC1C (centres undefined),i,-6%,-1%,-2%,i
CCCC(=O)NC(c1ccc(Cl)cc1Cl)c1ccc2cccnc2c1O (centres undefined),?,0.65µM*,?,?,i
CCN(CC)S(=O)(=O)c1ccc2c(c1)N(CC(=O)NCCCN1CCN(c3cc(Cl)ccc3C)CC1)C(=O)CO2,?,.,.,.,13µM*
COc1ccc(N2CC(C(=O)Nc3ccc(S(=O)(=O)Nc4nccs4)cc3)CC2=O)c(OC)c1 (centres undefined),i,-8%,-3%,13%,?
CN1C(=O)c2cccc3c(S(=O)(=O)Nc4cccc(C(=O)O)c4)ccc1c23,i,.,.,.,i
C#CCNC(=O)C1=C[C@H](c2csc3ccccc23)C[C@H](OCc2ccc(CO)cc2)O1,i,?,2.1µM*,?,i
CN(C)S(=O)(=O)c1cccc(NC(=S)Nc2cc(Cl)cc(Cl)c2)c1,?,-6%,20%,?,18µM*
COc1cc2c(cc1NS(=O)(=O)N1CCCCC1)oc1ccccc12,i,?,10µM*,-1%,i
SMILES,KB-3-1 tox,SW480 rereplic,MCF10A rereplic,ELG1 DNA repair,KB-V1 MDR tox
Cc1cc(C(=O)CSc2nnnn2C)c(C)n1C1CC1,i,6%,-2%,?,i
O=C(CNC(=O)c1ccc2c(=O)n3c(nc2c1)CCC3)Nc1ccc(F)c(F)c1,i,1%,1%,-2%,i
CCC(CC)c1nnc(NC(=O)c2cc(-c3ccccc3)nc3ccccc23)s1,i,-14%,-64%,5%,?
CC(C)Nc1ccc(-c2nc(-c3ccncc3)no2)cc1[N+](=O)[O-],i,.,.,.,i
CCOCCCNc1nc(C(F)(F)F)nc2c1nnn2Cc1ccccc1Cl,i,?,8%,18µM*,i
COc1cccc(-c2nn(C)c3sc(C(=O)NCc4ccco4)cc23)c1,?,9%,6.3µM*,?,i

# Screening data from PubChem.
